Laboratory results as given in PubChem BioAssay (NCI).
Compounds without any hit were thinned out: in the full panel of roughly 79,000, 15% have a hit. Calls of active or inactive are those of the source. Rule as the data show it: active = growth inhibition above about 70%; inactive = the rest.

Experiments:
[1] = NCI Yeast Anticancer Drug Screen. Data for the rad52 strain (AID 147);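 also: 0% = growth of vehicle-treated control cultures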; settings: S. cerevisiae rad52 mutant growth inhibition, stronger effect = higher value
How it was run: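 Growth of repair-deficient yeast cells was compared between compound-treated and vehicle-treated cultures to give percent inhibition.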

[2] = NCI Yeast Anticancer Drug Screen. Data for the wt1 strain (AID 149);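 also: 0% = growth of vehicle-treated wt1 cultures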; settings: S. cerevisiae wt1 strain (SPY 50644) growth inhibition, stronger effect = higher value
How it was run: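 Yeast wt1 strain exposed to compounds; growth inhibition measured relative to vehicle-treated controls.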

[3] = NCI Yeast Anticancer Drug Screen. Data for the rad50EPP+ strain (AID 151);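 also: 0% = growth of vehicle-treated control cultures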; settings: S. cerevisiae rad50 mutant strain, stronger effect = higher value
How it was run: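 Measured: growth inhibition of rad50EPP+ yeast. Reference: vehicle-treated controls. Screen uses strains with defined genetic alterations in DNA damage repair or cell cycle control.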

[4] = NCI Yeast Anticancer Drug Screen. Data for the rad50 strain (AID 155);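 also: 0% = growth of vehicle-only cultures of the same strain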; settings: S. cerevisiae rad50 strain growth inhibition, stronger effect = higher value
How it was run: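 Yeast carrying a defined DNA repair defect were exposed to test compounds, and growth was compared with vehicle-treated controls to give percent inhibition.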

[5] = NCI Yeast Anticancer Drug Screen. Data for the mec2-1 strain (AID 157); settings: S. cerevisiae mec2-1 strain, stronger effect = higher value
How it was run: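 Compounds were applied to mec2-1 yeast cells. Their growth was then compared with that of vehicle-treated cultures to give growth inhibition.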

[6] = NCI Yeast Anticancer Drug Screen. Data for the rad14 strain (AID 159);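 also: 0% = growth of vehicle-treated control cultures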; settings: S. cerevisiae rad14 strain growth inhibition, stronger effect = higher value
How it was run: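 Yeast cells carrying a defined DNA-repair defect were exposed to compounds, and growth inhibition was calculated relative to vehicle-treated control cultures.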

[7] = NCI Yeast Anticancer Drug Screen. Data for the sgs1 mgt1 strain (AID 161);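 also: 0% = growth of cultures given vehicle only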; settings: S. cerevisiae sgs1 mgt1 strain, stronger effect = higher value
How it was run: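 Percent growth inhibition was derived by comparing compound-exposed mutant yeast with vehicle-exposed cultures. The strain carries alterations in DNA damage repair.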

[8] = NCI Yeast Anticancer Drug Screen. Data for the CLN2oe strain (AID 163);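 also: 0% = growth of vehicle-only control cultures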; settings: S. cerevisiae CLN2oe strain, stronger effect = higher value
How it was run: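 Cells of an engineered yeast line with disturbed cell-cycle regulation are treated with compound. Inhibition of growth is then calculated relative to the vehicle-treated reference.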

[9] = NCI Yeast Anticancer Drug Screen. Data for the cln2 rad14 strain (AID 165);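 also: 0% = growth equal to vehicle treated cultures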; settings: S. cerevisiae cln2 rad14 strain, stronger effect = higher value
How it was run: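 Strain: cln2 rad14 yeast, altered in cell cycle control and DNA damage repair. Read-out: growth inhibition vs vehicle.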

[10] = NCI Yeast Anticancer Drug Screen. Data for the bub3 strain (AID 167); settings: S. cerevisiae bub3 mutant strain, stronger effect = higher value
How it was run: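 Compounds were applied to a genetically altered yeast strain carrying a cell-cycle control defect. Growth inhibition was scored against vehicle-treated controls.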

[11] = NCI Yeast Anticancer Drug Screen. Data for the wt2 strain (AID 169);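 also: 0% = growth of vehicle-treated yeast cultures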; settings: S. cerevisiae wt2 strain growth inhibition, stronger effect = higher value
How it was run: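 Growth of compound-treated yeast is measured and expressed as inhibition relative to vehicle-only controls.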

[12] = NCI Yeast Anticancer Drug Screen. Data for the mlh1 strain (AID 171);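 also: 0% = growth of vehicle-treated control cultures of the same strain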; settings: S. cerevisiae mlh1 strain growth inhibition, stronger effect = higher value
How it was run: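 Test agents were incubated with yeast bearing a defined DNA damage repair or cell cycle control alteration; values are growth inhibition normalised to vehicle-treated cultures.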

[13] = NCI Yeast Anticancer Drug Screen. Data for the sgs1 strain (AID 173);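 also: 0% = growth of vehicle-only control cultures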; settings: S. cerevisiae sgs1 mutant, stronger effect = higher value
How it was run: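 Strain with an altered DNA repair or cell cycle pathway exposed to compound. Growth then measured. Value = inhibition versus vehicle control.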

[14] = NCI Yeast Anticancer Drug Screen. Data for the mlh1 rad18 strain (AID 175); settings: S. cerevisiae mlh1 rad18 strain growth inhibition, stronger effect = higher value
How it was run: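 A repair-deficient yeast strain is exposed to test compound, and growth is scored relative to vehicle-treated controls.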

[15] = NCI Yeast Anticancer Drug Screen. Data for the rad18 strain (AID 177); settings: S. cerevisiae rad18 mutant growth inhibition, stronger effect = higher value
How it was run: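 DNA-repair-defective yeast; compound treatment; growth inhibition scored against vehicle.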

[16] = at 5.0 µM (retest, dose inferred, filed as 0.5)
[17] = at 50.0 µM (retest, dose inferred, filed as 5.0)

Measured: growth inhibition

O=[N+]([O-])c1oc2ccc3ccccc3c2c1CCO
inactive: [2]; at 1.2 µM 2% | [2]; at 3.7 µM 14% | [3]; at 1.2 µM 63% | [8]; at 1.2 µM 29% | [8]; at 3.7 µM 66% | [10]; at 1.2 µM -17% | [10]; at 3.7 µM -3% | [10]; [16] 14% | [11]; at 1.2 µM 5% | [11]; at 3.7 µM 19% | [12]; at 1.2 µM 10% | [12]; at 3.7 µM 44%
active: [1]; at 1.2 µM 89% | [1]; at 3.7 µM 94% | [1]; at 11.0 µM 97% | [1]; at 33.0 µM 98% | [1]; at 100.0 µM 98% | [2]; at 11.0 µM 75% | [2]; at 33.0 µM 97% | [2]; at 100.0 µM 98% | [3]; at 3.7 µM 84% | [3]; at 11.0 µM 95% | [3]; at 33.0 µM 97% | [3]; at 100.0 µM 98% | [4]; at 1.2 µM 83% | [4]; at 3.7 µM 90% | [4]; [16] 89% | [4]; at 11.0 µM 96% | [4]; at 33.0 µM 98% | [4]; [17] 99% | [4]; at 50.0 µM 99% | [4]; at 100.0 µM 98% | [5]; at 1.2 µM 79% | [5]; at 3.7 µM 92% | [5]; [16] 97% | [5]; at 11.0 µM 98% | [5]; at 33.0 µM 99% | [5]; [17] 99% | [5]; at 50.0 µM 98.2% | [5]; at 100.0 µM 99% | [6]; at 1.2 µM 94% | [6]; at 3.7 µM 97% | [6]; at 11.0 µM 98% | [6]; at 33.0 µM 99% | [6]; at 100.0 µM 99% | [7]; [16] 92% | [7]; [17] 98% | [7]; at 50.0 µM 99.3% | [8]; at 11.0 µM 87% | [8]; at 33.0 µM 97% | [8]; at 100.0 µM 99% | [9]; [16] 98% | [9]; [17] 99% | [9]; at 50.0 µM 98.5% | [10]; at 11.0 µM 78% | [10]; at 33.0 µM 98% | [10]; [17] 99% | [10]; at 50.0 µM 97.8% | [10]; at 100.0 µM 99% | [11]; at 11.0 µM 80% | [11]; at 33.0 µM 97% | [11]; at 100.0 µM 99% | [12]; at 11.0 µM 88% | [12]; at 33.0 µM 98% | [12]; at 100.0 µM 99% | [13]; at 1.2 µM 82% | [13]; at 3.7 µM 88% | [13]; at 11.0 µM 95% | [13]; at 33.0 µM 98% | [13]; at 100.0 µM 99% | [14]; [16] 95% | [14]; [17] 99% | [14]; at 50.0 µM 96.7% | [15]; at 1.2 µM 97% | [15]; at 3.7 µM 96% | [15]; at 11.0 µM 97% | [15]; at 33.0 µM 98% | [15]; at 100.0 µM 99%
